Measured values taken from PMC7862700, “An all-to-all approach to the identification of sequence-specific readers for epigenetic DNA modifications on cytosine”.

Tests used:
Assay in all cases: DAPPL (digital affinity profiling via proximity ligation, sequencing); 10 mM Tris-HCl pH 7.5, 50 mM NaCl, 1 mM DTT, 4% glycerol, room temperature, 30 min; GST-TFs on glutathione beads, 16-mer random dsDNA library, 0.1% formaldehyde crosslink after washing; high values mean tight binding
FLI1 = molecular target: T1, FLI1 (Homo sapiens, UniProt Q01543 1-452); conditions: protein: recombinant; tags: N-terminal GST; dsDNA, one strand shown
T1 sequence: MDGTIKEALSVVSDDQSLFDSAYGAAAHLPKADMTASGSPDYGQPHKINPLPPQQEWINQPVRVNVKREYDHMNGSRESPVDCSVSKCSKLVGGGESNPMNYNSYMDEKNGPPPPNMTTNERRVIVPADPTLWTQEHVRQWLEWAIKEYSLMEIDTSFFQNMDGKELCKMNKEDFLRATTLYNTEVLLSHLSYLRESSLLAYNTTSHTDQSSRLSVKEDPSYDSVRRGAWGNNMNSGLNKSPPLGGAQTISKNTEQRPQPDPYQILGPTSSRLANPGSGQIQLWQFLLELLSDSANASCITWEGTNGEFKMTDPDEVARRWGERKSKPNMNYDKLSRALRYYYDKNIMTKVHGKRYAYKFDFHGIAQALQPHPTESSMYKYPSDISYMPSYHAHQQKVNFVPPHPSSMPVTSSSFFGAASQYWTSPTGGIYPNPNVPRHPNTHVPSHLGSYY
Procedure, shortened: (§1)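 Sequencing on an Illumina NextSeq500 followed washing, crosslinking with 0.1% formaldehyde, proximity ligation (BsaI/T4 ligase, 1 h, 37 °C) and PCR amplification of pools that had been incubated for 30 min at room temperature with 200 nmole of a random double-stranded 16-mer DNA library in Tris/NaCl/DTT/glycerol buffer. Each pool held DNA-barcoded human transcription factors, expressed in yeast as GST fusions and captured on glutathione beads, plus a tag-only sample. Binding signal is a hexamer's read frequency for a factor divided by its frequency in the tag-only sample.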

ELK1 = molecular target: T2, ELK1 (Homo sapiens, UniProt P19419 1-428); conditions: protein: recombinant; tags: N-terminal GST; dsDNA, one strand shown
T2 sequence: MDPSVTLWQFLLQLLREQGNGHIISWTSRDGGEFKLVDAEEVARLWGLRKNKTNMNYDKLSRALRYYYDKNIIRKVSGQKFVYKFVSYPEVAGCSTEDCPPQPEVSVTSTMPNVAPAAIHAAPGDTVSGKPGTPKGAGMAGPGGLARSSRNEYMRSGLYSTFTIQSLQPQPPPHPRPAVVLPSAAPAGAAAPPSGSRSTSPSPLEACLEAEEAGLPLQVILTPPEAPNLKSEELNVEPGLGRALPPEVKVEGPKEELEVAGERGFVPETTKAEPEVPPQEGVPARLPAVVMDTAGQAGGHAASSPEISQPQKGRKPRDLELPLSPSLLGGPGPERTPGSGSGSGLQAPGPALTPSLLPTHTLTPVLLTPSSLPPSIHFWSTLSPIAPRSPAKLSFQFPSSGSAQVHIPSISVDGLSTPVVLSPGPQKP
Procedure, shortened: as §1

GABPA = molecular target: T3, GABPA (Homo sapiens, UniProt Q06546 1-454); conditions: protein: recombinant; tags: N-terminal GST; dsDNA, one strand shown
T3 sequence: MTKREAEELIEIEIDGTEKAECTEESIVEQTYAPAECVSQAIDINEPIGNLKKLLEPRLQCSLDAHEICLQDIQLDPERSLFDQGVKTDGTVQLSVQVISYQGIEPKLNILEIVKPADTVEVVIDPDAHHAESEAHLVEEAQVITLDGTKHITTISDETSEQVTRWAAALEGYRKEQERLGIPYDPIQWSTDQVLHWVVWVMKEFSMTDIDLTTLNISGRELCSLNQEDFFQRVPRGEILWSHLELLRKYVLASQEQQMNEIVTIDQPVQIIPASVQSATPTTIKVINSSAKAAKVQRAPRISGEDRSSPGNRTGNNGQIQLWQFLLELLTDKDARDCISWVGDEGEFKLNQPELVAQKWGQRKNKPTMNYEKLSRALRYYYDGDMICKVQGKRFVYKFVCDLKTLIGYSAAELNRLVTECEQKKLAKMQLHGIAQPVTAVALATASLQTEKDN
Procedure, shortened: as §1

ERG = molecular target: T4, ERG (Homo sapiens, UniProt P11308 1-479); conditions: protein: recombinant; tags: N-terminal GST; dsDNA, one strand shown
T4 sequence: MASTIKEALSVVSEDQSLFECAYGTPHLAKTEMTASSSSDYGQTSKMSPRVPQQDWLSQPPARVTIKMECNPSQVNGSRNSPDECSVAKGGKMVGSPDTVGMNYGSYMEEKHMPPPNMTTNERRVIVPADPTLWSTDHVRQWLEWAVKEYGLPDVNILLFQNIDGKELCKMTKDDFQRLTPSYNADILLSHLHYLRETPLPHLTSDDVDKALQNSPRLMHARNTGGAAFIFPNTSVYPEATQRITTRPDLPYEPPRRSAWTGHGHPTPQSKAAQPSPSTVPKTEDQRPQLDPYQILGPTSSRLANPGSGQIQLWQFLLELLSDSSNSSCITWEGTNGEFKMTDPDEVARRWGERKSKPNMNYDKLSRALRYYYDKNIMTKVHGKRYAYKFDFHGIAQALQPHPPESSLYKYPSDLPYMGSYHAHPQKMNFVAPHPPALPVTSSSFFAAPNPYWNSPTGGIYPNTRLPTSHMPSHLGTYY
Procedure, shortened: as §1

ELF1 = ELF1 (Homo sapiens, UniProt P32519 1-619); conditions: protein: recombinant; tags: N-terminal GST; dsDNA, one strand shown
Procedure, shortened: as §1

EHF = molecular target: T5, EHF (Homo sapiens, UniProt Q9NZC4 1-300); conditions: protein: recombinant; tags: N-terminal GST; dsDNA, one strand shown
T5 sequence: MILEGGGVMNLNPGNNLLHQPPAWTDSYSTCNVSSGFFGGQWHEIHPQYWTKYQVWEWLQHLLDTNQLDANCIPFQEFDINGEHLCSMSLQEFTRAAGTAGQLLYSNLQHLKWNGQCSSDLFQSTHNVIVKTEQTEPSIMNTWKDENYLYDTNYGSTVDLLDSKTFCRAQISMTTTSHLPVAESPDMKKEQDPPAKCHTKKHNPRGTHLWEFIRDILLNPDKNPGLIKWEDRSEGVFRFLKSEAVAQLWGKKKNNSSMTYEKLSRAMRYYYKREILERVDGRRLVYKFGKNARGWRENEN
Procedure, shortened: as §1

SPI1 = SPI1 (Homo sapiens, UniProt P17947 1-270); conditions: protein: recombinant; tags: N-terminal GST; dsDNA, one strand shown
Procedure, shortened: as §1

SPIB = SPIB (Homo sapiens, UniProt Q01892 1-262); conditions: protein: recombinant; tags: N-terminal GST; dsDNA, one strand shown
Procedure, shortened: as §1

ELK3 = molecular target: T6, ELK3 (Homo sapiens, UniProt P41970 1-407); conditions: protein: recombinant; tags: N-terminal GST; dsDNA, one strand shown
T6 sequence: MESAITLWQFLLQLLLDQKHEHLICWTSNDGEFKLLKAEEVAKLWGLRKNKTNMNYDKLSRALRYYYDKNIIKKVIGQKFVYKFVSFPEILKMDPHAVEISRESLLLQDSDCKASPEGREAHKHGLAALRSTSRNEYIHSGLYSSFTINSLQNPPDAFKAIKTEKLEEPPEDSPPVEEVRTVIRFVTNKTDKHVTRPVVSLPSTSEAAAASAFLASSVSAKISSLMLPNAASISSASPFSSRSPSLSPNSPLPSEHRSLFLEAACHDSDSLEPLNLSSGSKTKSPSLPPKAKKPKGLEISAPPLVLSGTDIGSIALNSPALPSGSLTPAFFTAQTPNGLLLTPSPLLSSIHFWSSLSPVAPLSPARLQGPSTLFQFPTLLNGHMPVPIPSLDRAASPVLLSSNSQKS
Procedure, shortened: as §1

FEV = molecular target: T7, FEV (Homo sapiens, UniProt Q99581 1-238); conditions: protein: recombinant; tags: N-terminal GST; dsDNA, one strand shown
T7 sequence: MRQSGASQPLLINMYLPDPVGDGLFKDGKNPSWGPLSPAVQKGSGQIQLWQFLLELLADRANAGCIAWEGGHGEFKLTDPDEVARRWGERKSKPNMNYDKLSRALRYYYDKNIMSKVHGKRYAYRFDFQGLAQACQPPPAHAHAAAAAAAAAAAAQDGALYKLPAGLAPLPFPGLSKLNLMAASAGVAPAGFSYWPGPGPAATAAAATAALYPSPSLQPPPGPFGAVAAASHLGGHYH
Procedure, shortened: as §1

ETV5 = ETV5 (Homo sapiens, UniProt P41161 1-510); conditions: protein: recombinant; tags: N-terminal GST; dsDNA, one strand shown
Procedure, shortened: as §1

HSF1 = HSF1 (Homo sapiens, UniProt Q00613 1-529); conditions: protein: recombinant; tags: N-terminal GST; chain copies: 3; dsDNA, one strand shown
Procedure, shortened: as §1

SPIC = molecular target: T8, SPIC (Homo sapiens, UniProt Q8N5J4 1-248); conditions: protein: recombinant; tags: N-terminal GST; dsDNA, one strand shown
T8 sequence: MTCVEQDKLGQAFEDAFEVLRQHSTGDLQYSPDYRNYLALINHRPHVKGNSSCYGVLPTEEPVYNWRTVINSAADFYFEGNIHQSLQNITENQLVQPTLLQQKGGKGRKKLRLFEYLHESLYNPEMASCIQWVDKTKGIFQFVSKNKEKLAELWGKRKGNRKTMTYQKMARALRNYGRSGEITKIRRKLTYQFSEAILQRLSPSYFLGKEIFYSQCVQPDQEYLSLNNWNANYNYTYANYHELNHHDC
Procedure, shortened: as §1

ELF4 = ELF4 (Homo sapiens, UniProt Q99607 1-663); conditions: protein: recombinant; tags: N-terminal GST; dsDNA, one strand shown
Procedure, shortened: as §1

ELK4 = molecular target: T9, ELK4 (Homo sapiens, UniProt P28324-2 1-405); conditions: protein: recombinant; tags: N-terminal GST; dsDNA, one strand shown
T9 sequence: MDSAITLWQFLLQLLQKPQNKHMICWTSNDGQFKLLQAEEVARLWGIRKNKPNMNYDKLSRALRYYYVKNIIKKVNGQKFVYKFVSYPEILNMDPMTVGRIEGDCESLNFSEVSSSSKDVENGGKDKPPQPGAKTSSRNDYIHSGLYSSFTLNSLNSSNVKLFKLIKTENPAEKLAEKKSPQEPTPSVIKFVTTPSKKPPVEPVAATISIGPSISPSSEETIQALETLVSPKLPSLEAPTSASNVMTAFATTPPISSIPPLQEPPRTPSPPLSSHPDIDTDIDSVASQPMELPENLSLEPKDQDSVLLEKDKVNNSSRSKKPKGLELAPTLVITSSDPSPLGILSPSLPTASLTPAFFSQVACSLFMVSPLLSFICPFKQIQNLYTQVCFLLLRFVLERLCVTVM
Procedure, shortened: as §1

ETV2 = molecular target: T10, ETV2 (Homo sapiens, UniProt O00321 1-342); conditions: protein: recombinant; tags: N-terminal GST; dsDNA, one strand shown
T10 sequence: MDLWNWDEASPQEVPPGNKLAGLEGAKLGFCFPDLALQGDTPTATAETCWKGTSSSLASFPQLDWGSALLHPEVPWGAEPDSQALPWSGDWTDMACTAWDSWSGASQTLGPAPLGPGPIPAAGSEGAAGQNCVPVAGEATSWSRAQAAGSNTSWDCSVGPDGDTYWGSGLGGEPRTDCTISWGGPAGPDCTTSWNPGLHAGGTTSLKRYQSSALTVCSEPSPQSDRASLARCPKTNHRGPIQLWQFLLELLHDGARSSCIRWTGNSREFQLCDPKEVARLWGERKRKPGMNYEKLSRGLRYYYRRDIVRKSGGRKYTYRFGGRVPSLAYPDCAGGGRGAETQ
Procedure, shortened: as §1

ELF3 = molecular target: T11, ELF3 (Homo sapiens, UniProt P78545 1-371); conditions: protein: recombinant; tags: N-terminal GST; dsDNA, one strand shown
T11 sequence: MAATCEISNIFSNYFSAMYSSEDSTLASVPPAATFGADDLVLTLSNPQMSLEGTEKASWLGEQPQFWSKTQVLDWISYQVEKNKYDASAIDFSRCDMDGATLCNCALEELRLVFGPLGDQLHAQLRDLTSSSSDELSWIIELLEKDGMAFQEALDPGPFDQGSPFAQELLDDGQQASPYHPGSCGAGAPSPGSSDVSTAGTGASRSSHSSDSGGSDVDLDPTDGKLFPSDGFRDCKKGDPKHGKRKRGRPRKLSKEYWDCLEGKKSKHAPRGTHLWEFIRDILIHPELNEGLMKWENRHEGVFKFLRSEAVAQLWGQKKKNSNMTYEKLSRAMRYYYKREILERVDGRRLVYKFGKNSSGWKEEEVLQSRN
Procedure, shortened: as §1

CRX = CRX (Homo sapiens, UniProt O43186 1-299); conditions: protein: recombinant; tags: N-terminal GST; dsDNA, one strand shown
Procedure, shortened: as §1

ETV1 = ETV1 (Homo sapiens, UniProt P50549 1-477); conditions: protein: recombinant; tags: N-terminal GST; dsDNA, one strand shown
Procedure, shortened: as §1

ELF4, sequence (Q99607 whole entry): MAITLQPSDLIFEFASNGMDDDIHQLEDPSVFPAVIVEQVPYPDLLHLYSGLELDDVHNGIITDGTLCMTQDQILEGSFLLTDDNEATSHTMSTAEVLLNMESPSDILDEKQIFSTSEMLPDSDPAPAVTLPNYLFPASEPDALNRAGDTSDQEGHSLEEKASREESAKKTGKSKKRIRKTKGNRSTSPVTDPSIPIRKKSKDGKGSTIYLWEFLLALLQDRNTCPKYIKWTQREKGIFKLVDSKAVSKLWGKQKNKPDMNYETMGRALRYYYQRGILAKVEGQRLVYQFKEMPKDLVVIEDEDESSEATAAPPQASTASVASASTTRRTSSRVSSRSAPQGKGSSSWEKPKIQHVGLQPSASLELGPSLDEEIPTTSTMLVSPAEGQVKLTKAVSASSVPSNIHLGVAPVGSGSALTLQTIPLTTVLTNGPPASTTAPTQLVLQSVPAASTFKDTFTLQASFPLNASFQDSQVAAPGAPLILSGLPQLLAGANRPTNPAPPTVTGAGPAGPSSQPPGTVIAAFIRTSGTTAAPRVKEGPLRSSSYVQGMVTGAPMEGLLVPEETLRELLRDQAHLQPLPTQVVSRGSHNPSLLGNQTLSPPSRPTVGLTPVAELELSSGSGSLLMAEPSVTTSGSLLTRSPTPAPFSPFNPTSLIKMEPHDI
SPIB, sequence (Q01892 whole entry): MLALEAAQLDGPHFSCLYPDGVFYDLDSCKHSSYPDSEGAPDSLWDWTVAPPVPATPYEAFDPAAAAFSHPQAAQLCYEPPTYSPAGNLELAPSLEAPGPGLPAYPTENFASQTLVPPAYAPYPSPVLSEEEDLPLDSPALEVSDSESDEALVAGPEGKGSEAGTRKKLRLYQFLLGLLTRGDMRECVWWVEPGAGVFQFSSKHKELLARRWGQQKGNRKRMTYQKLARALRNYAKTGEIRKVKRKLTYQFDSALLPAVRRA
ETV5, sequence (P41161 whole entry): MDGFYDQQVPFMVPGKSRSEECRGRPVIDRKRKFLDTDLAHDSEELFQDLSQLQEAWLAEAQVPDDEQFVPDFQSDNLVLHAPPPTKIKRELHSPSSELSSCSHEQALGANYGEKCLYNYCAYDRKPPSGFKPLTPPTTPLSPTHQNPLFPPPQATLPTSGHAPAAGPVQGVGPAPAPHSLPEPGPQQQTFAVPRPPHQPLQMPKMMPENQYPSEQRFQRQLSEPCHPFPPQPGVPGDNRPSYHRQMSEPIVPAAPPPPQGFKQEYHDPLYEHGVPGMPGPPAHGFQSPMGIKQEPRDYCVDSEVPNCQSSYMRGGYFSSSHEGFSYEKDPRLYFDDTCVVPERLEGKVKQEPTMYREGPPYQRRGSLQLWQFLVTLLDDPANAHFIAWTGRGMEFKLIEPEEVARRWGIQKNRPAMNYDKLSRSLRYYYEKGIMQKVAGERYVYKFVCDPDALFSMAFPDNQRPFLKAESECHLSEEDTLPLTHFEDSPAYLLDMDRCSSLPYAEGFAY
CRX, sequence (O43186 whole entry): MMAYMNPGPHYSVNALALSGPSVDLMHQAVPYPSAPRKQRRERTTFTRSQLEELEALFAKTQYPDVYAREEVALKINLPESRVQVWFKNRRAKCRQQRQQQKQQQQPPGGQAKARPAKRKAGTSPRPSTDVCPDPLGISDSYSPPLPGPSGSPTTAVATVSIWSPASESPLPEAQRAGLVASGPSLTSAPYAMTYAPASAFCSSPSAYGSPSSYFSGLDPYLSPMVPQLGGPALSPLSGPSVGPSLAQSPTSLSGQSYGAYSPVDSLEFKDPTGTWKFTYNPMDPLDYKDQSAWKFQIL
HSF1, sequence (Q00613 whole entry): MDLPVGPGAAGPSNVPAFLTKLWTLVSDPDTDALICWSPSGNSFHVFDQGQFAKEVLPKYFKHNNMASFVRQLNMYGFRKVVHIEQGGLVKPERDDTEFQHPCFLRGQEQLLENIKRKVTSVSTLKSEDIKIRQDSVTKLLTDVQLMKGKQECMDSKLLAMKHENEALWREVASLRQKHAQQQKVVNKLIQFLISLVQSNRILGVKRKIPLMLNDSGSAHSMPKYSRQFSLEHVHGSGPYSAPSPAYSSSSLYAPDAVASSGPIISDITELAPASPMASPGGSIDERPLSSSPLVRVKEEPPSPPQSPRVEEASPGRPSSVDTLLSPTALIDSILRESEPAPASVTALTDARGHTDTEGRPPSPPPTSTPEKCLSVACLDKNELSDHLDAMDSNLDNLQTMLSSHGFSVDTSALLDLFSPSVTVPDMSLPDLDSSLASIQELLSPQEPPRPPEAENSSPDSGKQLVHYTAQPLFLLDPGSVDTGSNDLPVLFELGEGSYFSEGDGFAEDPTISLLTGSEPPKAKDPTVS
ETV1, sequence (P50549 whole entry): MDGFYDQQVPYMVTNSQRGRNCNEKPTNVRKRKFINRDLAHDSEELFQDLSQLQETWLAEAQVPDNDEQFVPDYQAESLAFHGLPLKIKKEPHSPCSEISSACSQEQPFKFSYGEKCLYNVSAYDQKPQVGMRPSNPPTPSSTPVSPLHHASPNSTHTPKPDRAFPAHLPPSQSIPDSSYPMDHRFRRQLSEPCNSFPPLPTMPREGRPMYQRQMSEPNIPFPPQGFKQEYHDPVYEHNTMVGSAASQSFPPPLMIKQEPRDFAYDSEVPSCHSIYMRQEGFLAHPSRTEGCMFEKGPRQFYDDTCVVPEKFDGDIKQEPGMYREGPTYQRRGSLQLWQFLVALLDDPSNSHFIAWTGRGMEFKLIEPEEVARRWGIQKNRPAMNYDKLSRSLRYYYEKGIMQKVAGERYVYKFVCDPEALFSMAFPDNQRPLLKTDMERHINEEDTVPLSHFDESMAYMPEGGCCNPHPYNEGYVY
ELF1, sequence (P32519 whole entry): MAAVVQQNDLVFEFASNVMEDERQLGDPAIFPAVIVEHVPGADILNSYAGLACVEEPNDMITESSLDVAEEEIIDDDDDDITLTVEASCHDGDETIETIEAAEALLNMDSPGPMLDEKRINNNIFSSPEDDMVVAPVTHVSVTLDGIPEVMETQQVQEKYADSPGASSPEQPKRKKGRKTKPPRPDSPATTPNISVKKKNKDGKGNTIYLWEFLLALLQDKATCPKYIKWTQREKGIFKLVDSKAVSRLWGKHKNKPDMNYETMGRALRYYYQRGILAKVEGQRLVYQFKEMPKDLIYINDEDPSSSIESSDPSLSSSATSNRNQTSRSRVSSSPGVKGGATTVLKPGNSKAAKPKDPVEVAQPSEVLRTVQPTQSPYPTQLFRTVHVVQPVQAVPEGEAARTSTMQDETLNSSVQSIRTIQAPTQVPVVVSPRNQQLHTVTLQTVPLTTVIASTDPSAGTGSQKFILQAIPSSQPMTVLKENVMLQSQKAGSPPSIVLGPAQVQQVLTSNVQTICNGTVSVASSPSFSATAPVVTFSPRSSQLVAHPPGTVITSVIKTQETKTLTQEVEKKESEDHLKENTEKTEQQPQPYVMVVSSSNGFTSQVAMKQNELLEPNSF

GCTTCG
binding signal (FLI1): 1.3 fold enrichment (6-mer frequency, TF over GST control)
binding signal (ELK1): 1.46 fold enrichment (6-mer frequency, TF over GST control)
binding signal (GABPA): 1.35 fold enrichment (6-mer frequency, TF over GST control)
binding signal (ERG): 1.36 fold enrichment (6-mer frequency, TF over GST control)
binding signal (ELF1): 1.32 fold enrichment (6-mer frequency, TF over GST control)
binding signal (EHF): 1.26 fold enrichment (6-mer frequency, TF over GST control)
binding signal (SPI1): 1.26 fold enrichment (6-mer frequency, TF over GST control)
binding signal (SPIB): 1.3 fold enrichment (6-mer frequency, TF over GST control)
binding signal (ELK3): 1.4 fold enrichment (6-mer frequency, TF over GST control)
binding signal (FEV): 1.26 fold enrichment (6-mer frequency, TF over GST control)
binding signal (ETV5): 1.29 fold enrichment (6-mer frequency, TF over GST control)
binding signal (HSF1): 1.6 fold enrichment (6-mer frequency, TF over GST control)
binding signal (SPIC): 1.17 fold enrichment (6-mer frequency, TF over GST control)
binding signal (ELF4): 1.26 fold enrichment (6-mer frequency, TF over GST control)
binding signal (ELK4): 1.38 fold enrichment (6-mer frequency, TF over GST control)
binding signal (ETV2): 1.33 fold enrichment (6-mer frequency, TF over GST control)
binding signal (ELF3): 1.47 fold enrichment (6-mer frequency, TF over GST control)
binding signal (CRX): 1.25 fold enrichment (6-mer frequency, TF over GST control)
binding signal (ETV1): 1.29 fold enrichment (6-mer frequency, TF over GST control)
